# Measured values from PMC11995724, “Antibiotic target discovery by integrated phenotypic and activity-based profiling of electrophilic fragments” (Cell chemical biology, 2025).
# Out of some 3,200 compounds screened, about 110 (3.4%) showed an effect of 50% or more. Many of the other results were omitted from the sample, so strong results are more common in it than they were.
# Tested on: T1, V. cholerae SAD30
# T1 construct: SAD30
# Design: species or system S. aureus MSSA476 (TSB) or V. cholerae SAD30 (LB); 384-well bacterial growth screen at 25 uM, OD600 relative to DMSO control
# Conditions: relative growth, OD600, LB; 25 µM; inhibitor
row,Compound,% of control remaining
1,"CCOc1ccc(N2C(=O)C=CC2=O)cc1 [10-A14, 1-(4-ethoxyphenyl)-2,5-dihydro-1H-pyrrole-2,5-dione]",23.3781%
2,"O=C(CCl)Cc1cccc(Cl)c1 [10-E17, 1-chloro-3-(3-chlorophenyl)propan-2-one]",7.481%
3,"C=CC(=O)N(CCC(N)=O)C1CCOc2ccccc21 (stereo not shown) [3-F13, N-(2-carbamoylethyl)-N-(3,4-dihydro-2H-1-benzopyran-4-yl)prop-2-enamide]",92.0897%
4,"CC(Cl)C(=O)Nc1cccc(Cl)c1 (stereo not shown) [5-H22, 2-chloro-N-(3-chlorophenyl)propanamide]",106.42%
5,"C=CC(=O)Nc1cc(CC(C)(C)C)no1 [1-I19, N-[3-(2,2-dimethylpropyl)-1,2-oxazol-5-yl]prop-2-enamide]",92.9746%
6,"Cc1ccc(NC(=O)N2CCSSCC2)c(C)c1 [10-F11, N-(2,4-dimethylphenyl)-1,2,5-dithiazepane-5-carboxamide]",95.0711%
7,"CC(Cl)C(=O)N(C)CCn1c(=O)oc2ccccc21 (stereo not shown) [7-H15, 2-chloro-N-methyl-N-[2-(2-oxo-2,3-dihydro-1,3-benzoxazol-3-yl)ethyl]propanamide]",82.4715%
8,"CN1c2ccccc2C(NC(=O)CCl)CS1(=O)=O (stereo not shown) [7-L04, 2-chloro-N-(1-methyl-2,2-dioxo-3,4-dihydro-1H-2lambda6,1-benzothiazin-4-yl)acetamide]",88.9476%
9,"Cc1oc(C(N)=O)cc1C(=O)CCl [10-M05, 4-(2-chloroacetyl)-5-methylfuran-2-carboxamide]",20.4169%
10,"O=C(CCl)N1CCC1c1cccc(F)c1 (stereo not drawn) [5-K10, 2-chloro-1-[2-(3-fluorophenyl)azetidin-1-yl]ethan-1-one]",86.5819%
11,"C=CC(=O)N1CCCC(c2nc(N(C)C)no2)C1 (stereo not shown) [3-A13, 1-{3-[3-(dimethylamino)-1,2,4-oxadiazol-5-yl]piperidin-1-yl}prop-2-en-1-one]",112.204%
12,"Cc1ccc(C)c(N2C(=O)C=CC2=O)c1 [10-F13, 1-(2,5-dimethylphenyl)-2,5-dihydro-1H-pyrrole-2,5-dione]",31.3267%
13,"COc1ccc([N+](=O)[O-])cc1NC(=O)C(C)Cl (stereo not shown) [5-N14, 2-chloro-N-(2-methoxy-5-nitrophenyl)propanamide]",92.6342%
14,"C=CCNC(=O)C(C#N)=Cc1ccc(C)s1 [9-F05, 2-cyano-3-(5-methylthiophen-2-yl)-N-(prop-2-en-1-yl)prop-2-enamide]",77.8382%
15,"C=CC(=O)NCC(=C)c1ccccc1 [2-B09, N-(2-phenylprop-2-en-1-yl)prop-2-enamide]",87.2624%
16,"C=CC(=O)N1CCCn2cccc2C12CCOCC2 [1-A22, 1-{2',3',4',5'-tetrahydrospiro[oxane-4,1'-pyrrolo[1,2-a][1,4]diazepin]-2'-yl}prop-2-en-1-one]",107.922%
17,"C=CC(=O)NCc1csc(C(C)(C)C)n1 [2-C09, N-[(2-tert-butyl-1,3-thiazol-4-yl)methyl]prop-2-enamide]",91.5854%
18,"C=CC(=O)N1CCOCC1c1noc(C)n1 (stereo not shown) [3-O11, 1-[3-(5-methyl-1,2,4-oxadiazol-3-yl)morpholin-4-yl]prop-2-en-1-one]",103.029%
19,"O=C(CCl)NCCOc1cccc(F)c1 [6-G03, 2-chloro-N-[2-(3-fluorophenoxy)ethyl]acetamide]",108.75%
20,"CSc1ccccc1NC(=O)CCl [4-E11, 2-chloro-N-[2-(methylsulfanyl)phenyl]acetamide]",92.3011%
21,"O=C(CCl)c1ccc(NC(=O)c2ccccc2)cc1 [10-B06, N-[4-(2-chloroacetyl)phenyl]benzamide]",21.5079%
22,"N#Cc1ccc2c(c1)CCN2C(=O)CCl [5-N09, 1-(2-chloroacetyl)-2,3-dihydro-1H-indole-5-carbonitrile]",93.4748%
23,"C=CC(=O)NCCc1nc(-c2ccccc2)nn1C [2-M12, N-[2-(1-methyl-3-phenyl-1H-1,2,4-triazol-5-yl)ethyl]prop-2-enamide]",85.4096%
24,"CC(C)C(=O)Nc1ccc(C(=O)CCl)cc1 [10-D04, N-[4-(2-chloroacetyl)phenyl]-2-methylpropanamide]",37.405%
25,"O=C1CCc2cc(C(=O)CCl)c(F)cc2N1 [10-O20, 6-(2-chloroacetyl)-7-fluoro-1,2,3,4-tetrahydroquinolin-2-one]",36.6258%

row,Compound,% of control remaining
1,"COCCNC(=O)C(C#N)=Cc1sccc1C [9-M17, 2-cyano-N-(2-methoxyethyl)-3-(3-methylthiophen-2-yl)prop-2-enamide]",85.9959%
2,"COc1ccc(Cl)cc1CNC(=O)CCl [6-A16, 2-chloro-N-[(5-chloro-2-methoxyphenyl)methyl]acetamide]",95.2507%
3,"O=C(CCl)c1c(-c2ccc(F)cc2)[nH]c2ccccc12 [10-P04, 2-chloro-1-[2-(4-fluorophenyl)-1H-indol-3-yl]ethan-1-one]",95.8504%
4,"CC(=O)Nc1ccc(C(=O)CCl)cc1 [10-O12, N-[4-(2-chloroacetyl)phenyl]acetamide]",74.4983%
5,"C[C@H](NC(=O)CCl)C(=O)N1CCCCC1 [7-L14, 2-chloro-N-[(2S)-1-oxo-1-(piperidin-1-yl)propan-2-yl]acetamide]",80.489%
6,"Cc1noc(C)c1COC1CCN(C(=O)C(C)Cl)C1 (stereo not drawn) [7-O14, 2-chloro-1-{3-[(3,5-dimethyl-1,2-oxazol-4-yl)methoxy]pyrrolidin-1-yl}propan-1-one]",78.3744%
7,"O=C(CCl)Nc1ccc(Oc2ccccc2)cc1 [4-J09, 2-chloro-N-(4-phenoxyphenyl)acetamide]",97.6493%
8,"COc1ccc(C(=O)C(C)Cl)c(OC)c1 (stereo not shown) [10-J17, 2-chloro-1-(2,4-dimethoxyphenyl)propan-1-one]",98.0323%
9,"C=CC(=O)NC(c1ccc(C)cc1)C(C)S(C)(=O)=O (stereo not shown) [2-A10, N-[2-methanesulfonyl-1-(4-methylphenyl)propyl]prop-2-enamide]",94.3646%
10,"C=CC(=O)Nc1cc(NC(=O)c2ccc([N+](=O)[O-])o2)ccc1F [3-J04, N-[4-fluoro-3-(prop-2-enamido)phenyl]-5-nitrofuran-2-carboxamide]",-0.1875%
11,"O=C(c1ccccc1)c1cc(Cl)ccc1N1C(=O)C=CC1=O [10-M16, 1-(2-benzoyl-4-chlorophenyl)-2,5-dihydro-1H-pyrrole-2,5-dione]",57.9778%
12,"C=CC(=O)Nc1cc(Cl)cc(C)c1OC [1-E16, N-(5-chloro-2-methoxy-3-methylphenyl)prop-2-enamide]",87.145%
13,"COc1ccc(C=C(C#N)C(=O)Nc2cccc(C)c2)cc1 [8-M03, 2-cyano-3-(4-methoxyphenyl)-N-(3-methylphenyl)prop-2-enamide]",85.4521%
14,"O=C(CCl)NCc1ccc(OC(F)(F)F)cc1 [6-G08, 2-chloro-N-{[4-(trifluoromethoxy)phenyl]methyl}acetamide]",91.3072%
15,"C=CC(=O)NC1CN(S(=O)(=O)c2ccc3c(c2)OCCO3)C1 [2-E11, N-[1-(2,3-dihydro-1,4-benzodioxine-6-sulfonyl)azetidin-3-yl]prop-2-enamide]",95.7541%
16,"CC(Cl)C(=O)Nc1ccc(F)c(F)c1F (stereo not shown) [4-O08, 2-chloro-N-(2,3,4-trifluorophenyl)propanamide]",95.579%
17,"Cc1ccc2nc(-c3ccc(N4C(=O)C=CC4=O)cc3)sc2c1 [10-K18, 1-[4-(6-methyl-1,3-benzothiazol-2-yl)phenyl]-2,5-dihydro-1H-pyrrole-2,5-dione]",99.1233%
18,"C=CC(=O)NCCc1ccn(-c2ccc(F)cc2)n1 [2-P03, N-{2-[1-(4-fluorophenyl)-1H-pyrazol-3-yl]ethyl}prop-2-enamide]",113.818%
19,"CCc1cccc(CC)c1NC(=O)CCl [4-F10, 2-chloro-N-(2,6-diethylphenyl)acetamide]",103.86%
20,"CC(Cl)C(=O)Nc1sccc1C(N)=O (stereo not shown) [5-C21, 2-(2-chloropropanamido)thiophene-3-carboxamide]",107.429%
21,"N#CC(=Cc1ccc([N+](=O)[O-])o1)C(=O)NCc1ccco1 [8-I17, 2-cyano-N-[(furan-2-yl)methyl]-3-(5-nitrofuran-2-yl)prop-2-enamide]",-0.06798%
22,"CS(=O)(=O)c1ccc(CNC(=O)CCl)cc1 [6-O12, 2-chloro-N-[(4-methanesulfonylphenyl)methyl]acetamide]",95.2507%
23,"Cn1ccnc1C(=O)CCl [10-C15, 2-chloro-1-(1-methyl-1H-imidazol-2-yl)ethan-1-one]",101.461%
24,"Cc1ccc(NC(=O)CCl)cc1[N+](=O)[O-] [4-M13, 2-chloro-N-(4-methyl-3-nitrophenyl)acetamide]",93.6813%
